Assay results taken from the supplement of paper PMC13380429.

Test system: Vero E6 infected with SARS-CoV-2
Experiment: inhibition of SARS-CoV-2 cytopathic effect; higher = more antiviral protection, active = above 15
Details: 48 h

Measured: inhibition of SARS-CoV-2 cytopathic effect

CC(CCc1ccc(O)cc1)NCC(O)c1ccc(O)cc1 (stereo not given) [ractopamine]
inactive: 1 nM -2.7% | 8.33 nM -0.49% | 100 nM -1.47% | 833.33 nM -0.11% | 10000 nM 1.53%

CC1(C)Oc2ccc(C#N)cc2[C@@H](N2CCCC2=O)[C@@H]1O [levcromakalim]
inactive: 1 nM 0.65% | 8.33 nM 1.1% | 100 nM 0.31% | 833.33 nM 1.22% | 10000 nM 2.06%

NC(=O)c1cn(Cc2c(F)cccc2F)nn1 [rufinamide]
inactive: 1 nM 2.25% | 8.33 nM 1% | 100 nM 2.89% | 833.33 nM 1.75% | 10000 nM 3.51%

COc1ccccc1N1CCN(CCN(C(=O)C2CCCCC2)c2ccccn2)CC1
inactive: 1 nM -3.64% | 8.33 nM -4.61% | 100 nM -0.56% | 833.33 nM 3.47% | 10000 nM -0.29%

CC1(C)O[C@@H]2[C@@H](CO[C@@]3(COS(N)(=O)=O)OC(C)(C)O[C@@H]23)O1 [topiramate]
inactive: 1 nM -1.19% | 8.33 nM 1.71% | 100 nM -2.21% | 833.33 nM 0.74% | 10000 nM -0.18%

O=c1[nH]c(=O)n([C@H]2CCCO2)cc1F (racemic) [ftorafur]
inactive: 1 nM 0.19% | 8.33 nM -1.89% | 100 nM 6.11% | 833.33 nM -0.34% | 10000 nM -2.89%

CCCC[C@H]1OC(=O)c2ccccc21 [butylphthalide]
inactive: 1 nM -2.11% | 8.33 nM -2.6% | 100 nM -0.12% | 833.33 nM 1.5% | 10000 nM 0.31%

CCCCOC(=O)c1cc2c(cn1)[nH]c1ccccc12 [beta-CCB]
inactive: 1 nM -1.28% | 8.33 nM -1.62% | 100 nM -0.04% | 833.33 nM -2.91% | 10000 nM -5.4%

OCCCNc1cc(-c2ccnc(Nc3cccc(Cl)c3)n2)ccn1
inactive: 1 nM 1.32% | 8.33 nM -0.77% | 100 nM 1.6% | 833.33 nM -16.6% | 10000 nM 11.2%

NC(=O)NC1NC(=O)NC1=O (stereo not given) [allantoin]
inactive: 1 nM -0.84% | 8.33 nM -1.51% | 100 nM -2.49% | 833.33 nM -1.11% | 10000 nM 1.18%

[N-]=[N+]=N[C@]1(CO)O[C@@H](n2ccc(N)nc2=O)[C@H](O)[C@@H]1O
inactive: 1 nM -1.63% | 8.33 nM 0.795% | 100 nM 0.87% | 833.33 nM 1.03% | 10000 nM -0.005%

Cc1coc2c1C(=O)C(=O)c1c-2ccc2c(C)cccc12 [tanshinone-I]
inactive: 1 nM 1.07% | 8.33 nM -0.7% | 100 nM 0.25% | 833.33 nM -2.81% | 10000 nM -1.34%

C[C@@H](C(=O)O)c1ccc(-c2ccccc2)c(F)c1 (racemic) [flurbiprofen-(+/-)]
inactive: 1 nM 0.383% | 8.33 nM 0.72% | 100 nM 1.91% | 833.33 nM 1.32% | 10000 nM -0.637%

Cc1ccc(Cl)c(Nc2ccccc2C(=O)O)c1Cl [meclofenamic-acid]
inactive: 1 nM -0.6% | 8.33 nM 1.04% | 100 nM -1.96% | 833.33 nM 0.39% | 10000 nM -1.58%

O=C(O)Cc1cccnc1C(=O)O [homoquinolinic-acid]
inactive: 1 nM 3.71% | 8.33 nM -1.17% | 100 nM -11.5% | 833.33 nM 1.81% | 10000 nM 1.14%

COc1cccc(CCc2ccccc2OCC[C@@H]2C[C@@H](O)CN2C)c1
inactive: 1 nM 2.39% | 8.33 nM 4.9% | 100 nM 14.7% | 833.33 nM -9.02% | 10000 nM -0.59%

CN(c1nccc(=O)[nH]1)C1CCN(c2nc3ccccc3n2Cc2ccc(F)cc2)CC1 [mizolastine]
inactive: 1 nM -1.24% | 8.33 nM -0.74% | 100 nM 0.47% | 833.33 nM 0.93% | 10000 nM -1.33%

CCCCCCCC/C=C\CCCCCCCC(=O)NCc1ccc(O)c(OC)c1 [olvanil]
inactive: 1 nM 1.88% | 8.33 nM -0.08% | 100 nM 4.43% | 833.33 nM 1.07% | 10000 nM 2.19%

COc1cc(NC(=O)c2cccc(-n3cc(NC(=O)Nc4cccc(C)c4)cn3)c2)cc(OC)c1OC
inactive: 1 nM -0.97% | 8.33 nM -0.75% | 100 nM 2.66% | 833.33 nM 0.39% | 10000 nM -0.61%
